PubChem BioAssay AID463173 (ICCB-Longwood Screening Facility, Harvard Medical School, 2010)
The campaign covered roughly 52,000 compounds. About 1,700 (3.3%) were called active. Rule as the data show it: active = survival mostly below about 52% (no sharp cut-off); inactive = mostly above about 56%. Only a selection was taken, and actives are over-represented in it overall.

Each compound was assayed on Wild type (assay: growth inhibition of S. aureus wild type versus tarO mutant, primary screen, teichoic acid synthesis inhibitors, RN4220, OD600 (AID 463173)). Conditions: S. aureus RN4220 wild type/DeltatarO growth, OD600, 18 h, stronger effect = lower value, concentration not given here.

Row | SMILES | survival
1 | COc1cccc(-n2c(/C=C/c3cccc(C)c3)nc3ccccc3c2=O)c1 | 0% (active)
2 | CCCCn1c(=O)c(C(=O)NC)c(O)c2ccccc21 | 112% (inactive)
3 | COc1ccc(CN2CCNCC2)cc1 | 98% (inactive)
4 | COc1cccc(-n2c(/C=C/c3ccccc3O)nc3ccccc3c2=O)c1 | 20% (inactive)
5 | COC(=O)C1=C(C)OC(N)=C(C#N)C12C(=O)Nc1ccc(C)cc12 (configuration not stated) | 96% (inactive)
6 | CCOc1ccc(-n2c(/C=C/c3ccccc3)nc3ccccc3c2=O)cc1 | 136% (inactive)
7 | O=C(Nc1ccccc1)N(Cc1ccc2c(c1)OCO2)C1CCN(Cc2ccccc2)CC1 | 78% (inactive)
8 | CCOc1ccc(CC2(CCc3ccncc3)C(=O)NC(=O)NC2=O)cc1 | 96% (inactive)
9 | Nc1c(C(=O)Nc2ccc(OC(F)(F)F)cc2)sc2nc3c(cc12)N1CCC3CC1 | 167% (inactive)
10 | Cc1ccccc1-c1nc(CN2C(=O)CN=C(c3ccccc3)c3ccccc32)c(C)o1 | 2% (active)
11 | CN1CCc2c(C#N)c(Cl)nc(NCc3ccccc3)c2C1 | 103% (inactive)
12 | N#Cc1cc2c(nc1SCC(=O)Nc1ccc(C(F)(F)F)cc1)C1CCN2CC1 | 0% (active)
13 | Cc1ccc(NC(=O)N(Cc2ccc3c(c2)OCO3)C2CCN(Cc3ccccc3)CC2)cc1F | 76% (inactive)
14 | O=S1(=O)N(Cc2ccccc2)CCCN1Cc1cccc(Cl)c1 | 78% (inactive)
15 | O=S1(=O)N(Cc2ccccc2)CCCN1Cc1ccc(F)cc1Cl | 76% (inactive)
16 | COc1cccc(-n2c(/C=C\c3ccc(Cl)cc3)nc3ccccc3c2=O)c1 | 48% (inactive)
17 | Nc1c(C(=O)Nc2ccc(Cl)c(C(F)(F)F)c2)sc2nc3c(cc12)N1CCC3CC1 | 1% (active)
18 | O=C1NC(=O)C(C(CC(=O)c2ccccc2)c2ccccc2)C(=O)N1 (configuration not stated) | 116% (inactive)
19 | Nc1c(C(=O)Nc2ccc(Cl)cc2)sc2nc3c(cc12)N1CCC3CC1 | 95% (inactive)
20 | c1cc(C2CCNCC2)ccn1 | 104% (inactive)
21 | CN1C(=O)C(=Cc2ccco2)C(=O)N(C)C1=O | 109% (inactive)
22 | CCCc1nc(SC)ncc1C(=O)Nc1ccc(Cl)cc1C(=O)c1ccccc1 | 84% (inactive)
23 | Nc1c(C(=O)Nc2ccc(F)c(Cl)c2)sc2nc3c(cc12)N1CCC3CC1 | 105% (inactive)
24 | CC(C)(C)c1ccc(C(=O)Nc2ccc(Cl)cc2C(=O)c2ccccc2)cc1 | 3% (active)
25 | COc1ccc(-c2nc(CN3C(=O)CN=C(c4ccccc4)c4ccccc43)c(C)o2)cc1OC | 96% (inactive)

Row | SMILES | survival
26 | O=c1c2ccccc2nc(/C=C\c2ccc(F)cc2)n1-c1ccccc1F | 71% (inactive)
27 | Cc1ccc(NC(=O)N(Cc2ccc3c(c2)OCO3)C2CCN(Cc3ccccc3)CC2)cc1Cl | 133% (inactive)
28 | Cc1cccc(CN2CCN(C(=O)COc3ccccc3)CC2)c1 | 108% (inactive)
29 | Cc1ccc(Cl)cc1NC(=O)N(Cc1ccc2c(c1)OCO2)C1CCN(Cc2ccccc2)CC1 | 14% (active)
30 | CCCCc1nn2c(=O)cc(COC(=O)Cc3ccccc3)nc2s1 | 84% (inactive)
31 | CCCC1(CCC)C(=O)NC(=Nc2ccccc2)NC1=O | 107% (inactive)
32 | O=c1c2ccccc2nc(/C=C/c2ccccc2F)n1-c1cccc(O)c1 | 11% (active)
33 | COc1ccc(CNCC(=O)N2CCC3(CC2)OCCO3)cc1 | 107% (inactive)
34 | Cn1cc(C=C(C#N)C#N)c2ccccc21 | 114% (inactive)
35 | O=C(Nc1ccc(Br)cc1C(=O)c1ccccc1Cl)c1ccc(Br)cc1 | 136% (inactive)
36 | O=c1[nH]c2ccccc2c(=O)n1-c1ccc(Cl)c(Cl)c1 | 91% (inactive)
37 | O=c1c2ccccc2nc(/C=C/c2ccccc2)n1-c1ccccc1F | 97% (inactive)
38 | CCC(N)C(=O)c1ccc(Cl)cc1 (configuration not stated) | 105% (inactive)
39 | CCOc1ccc2nc(NC(=O)c3cccn(Cc4ccc(C)cc4)c3=O)sc2c1 | 76% (inactive)
40 | O=c1c2ccccc2nc(/C=C\c2ccccc2F)n1-c1ccc(O)cc1 | 73% (inactive)
41 | O=C(c1ccc2c(c1)N(Cc1ccc(F)cc1Cl)C(=O)c1ccccc1S2)N1CCC2(CC1)OCCO2 | 78% (inactive)
42 | CCOC(=O)c1ccc(NC(=O)c2sc3nc4c(cc3c2N)N2CCC4CC2)cc1 | 84% (inactive)
43 | COc1ccc(CN2C(=O)CC(=O)NC2=S)cc1 | 107% (inactive)
44 | Cc1c(C(c2ccc(Br)cc2)c2c(O)c3ccccc3oc2=O)c(=O)n(-c2ccccc2)n1C (configuration not stated) | 69% (inactive)
45 | Cc1ccc(NC(=O)N(Cc2ccc3c(c2)OCO3)C2CCN(Cc3ccccc3)CC2)cc1C | -1% (active)
46 | CSc1nc2ccccc2c(=O)n1-c1ccccc1C | 107% (inactive)
47 | CCc1ccc(OCC(=O)N2CCN(CCc3ccccn3)CC2)cc1 | 83% (inactive)
48 | O=C(COc1ccc(Br)cc1)Nc1ccc(Cl)cc1C(=O)c1ccccc1 | 72% (inactive)
49 | O=C(Nc1ccc(Cl)cc1C(=O)c1ccccc1)c1cc(Cl)cc(Cl)c1 | 140% (inactive)
50 | COc1ccc(-n2c(/C=C\c3ccccc3F)nc3ccccc3c2=O)c(OC)c1 | 68% (inactive)

Row | SMILES | survival
51 | Cc1ccccc1-n1c(/C=C/c2c(C)[nH]c3ccccc23)nc2ccccc2c1=O | 6% (active)
52 | CCOc1nc(NCc2ccco2)nc(N2CC3CC(C2)c2cccc(=O)n2C3)n1 (configuration not stated) | 104% (inactive)
53 | CCc1cc2c(s1)NC(=O)CN=C2c1cccs1 | 112% (inactive)
54 | N#Cc1cc2c(nc1SCC(=O)Nc1ccc(F)c(Cl)c1)C1CCN2CC1 | -2% (active)
55 | CCC(C)N1CCN(Cc2ccccc2)CC1 (configuration not stated) | 111% (inactive)
56 | CCCCCn1c(=O)c(C(=O)Nc2ccccc2S(N)(=O)=O)c(O)c2ccccc21 | 0% (active)
57 | CC(c1ccccc1F)n1cc(C(=O)NC2CCCC2)nn1 (configuration not stated) | 103% (inactive)
58 | O=C(Nc1ccc(Br)cc1C(=O)c1ccccc1Cl)c1ccccc1F | 76% (inactive)
59 | O=C(Nc1ccc2c(c1)OCO2)c1cccn(Cc2ccc(F)cc2)c1=O | 59% (inactive)
60 | CN(C)c1ccc(NC(=O)c2sc3nc4c(cc3c2N)N2CCC4CC2)cc1 | 114% (inactive)
61 | CC(C)(C)c1ccc(OCC(=O)Nc2ccc(Cl)cc2C(=O)c2ccccc2)cc1 | 63% (inactive)
62 | O=C(Nc1ccc(Cl)cc1C(=O)c1ccccc1)c1ccccc1Br | 5% (active)
63 | CCSc1nnc(NC(=O)c2cccn(Cc3ccccc3Cl)c2=O)s1 | 71% (inactive)
64 | O=S1(=O)N(Cc2ccccc2Cl)CCCN1Cc1ccccc1Cl | -4% (active)
65 | Cc1ccccc1-n1c(/C=C/c2ccc(N(C)C)cc2)nc2ccccc2c1=O | 7% (active)
66 | CC(=O)N1CC(=O)Nc2ccc(F)cc2C1c1ccccc1 (configuration not stated) | 82% (inactive)
67 | CCOC(=O)c1ccc(NC(=O)CSc2nc3c(cc2C#N)N2CCC3CC2)cc1 | 84% (inactive)
68 | Nc1c(C(=O)Nc2cccc(Br)c2)sc2nc3c(cc12)N1CCC3CC1 | 63% (inactive)
69 | CN1CCC2(CC1)CC(NC=O)c1ccccc1O2 (configuration not stated) | 108% (inactive)
70 | Cc1ccccc1-n1c(/C=C/c2ccc(O)cc2)nc2ccccc2c1=O | 48% (inactive)
71 | N#Cc1cccc(NC(=O)CSc2nc3c(cc2C#N)N2CCC3CC2)c1 | 76% (inactive)
72 | CSc1ncc(C(=O)Nc2ccc(Cl)cc2C(=O)c2ccccc2)c(C)n1 | 88% (inactive)
73 | Cc1cccc(-n2c(/C=C/c3ccccc3O)nc3ccccc3c2=O)c1 | 12% (inactive)
74 | COc1ccc(-c2nc(CN3C(=O)CN=C(c4ccccc4)c4ccccc43)c(C)o2)cc1 | 93% (inactive)
75 | O=C1NC(=O)N(Cc2ccco2)C(=O)/C1=C\c1ccco1 | 111% (inactive)

Row | SMILES | survival
76 | Cc1ccc(C)c(CN2C(=O)c3ccccc3Sc3ccc(C(=O)N4CCC5(CC4)OCCO5)cc32)c1 | 14% (active)
77 | Cc1ccc(CN2C(=O)c3ccccc3Sc3ccc(C(=O)N4CCC5(CC4)OCCO5)cc32)cc1 | 75% (inactive)
78 | Cc1cccc(Cn2cccc(C(=O)Nc3nnc(C)s3)c2=O)c1 | 71% (inactive)
79 | COc1ccccc1C1SCC(=O)Nc2c1c(C)nn2-c1cccc(C)c1 (configuration not stated) | -10% (active)
80 | COC(=O)c1ccc(NC(=O)c2cccn(Cc3ccccc3C)c2=O)cc1 | 88% (inactive)
81 | Cc1ccccc1-n1c(/C=C/c2ccccc2F)nc2ccccc2c1=O | 7% (active)
82 | COc1ccc(C(=O)Nc2ccc(Cl)cc2C(=O)c2ccccc2)c(OC)c1 | -2% (active)
83 | COc1cc(OC)cc(C(=O)Nc2ccc(Cl)cc2C(=O)c2ccccc2Cl)c1 | 139% (inactive)
84 | Nc1c2c(nc3sc4c(c13)CCCC4)CCCC2 | 118% (inactive)
85 | Cc1oc(-c2ccc(Cl)cc2)nc1CN1C(=O)CN=C(c2ccccc2)c2ccccc21 | 80% (inactive)
86 | Cc1ccc(-c2nc(CN3C(=O)CN=C(c4ccccc4)c4ccccc43)c(C)o2)cc1 | 72% (inactive)
87 | Cc1ccc2scc(N3CCN(C)CC3)c(=O)c2c1 | 136% (inactive)
88 | C1CNC2NCCNC2N1 (configuration not stated) | 125% (inactive)
89 | Cc1ccc(-n2c(/C=C\c3ccc(F)c(F)c3)nc3ccccc3c2=O)c(C)c1 | 68% (inactive)
90 | N#Cc1cc2c(nc1SCC(=O)Nc1cccc(F)c1)C1CCN2CC1 | -3% (active)
91 | NC(=O)CN1C2CCC1CC(NC(=O)C1CC1)C2 (configuration not stated) | 103% (inactive)
92 | O=C(Nc1ccc2c(c1)OCO2)c1cccn(Cc2cccc([N+](=O)[O-])c2)c1=O | 77% (inactive)
93 | Nc1c(C(=O)Nc2ccc(Br)cc2F)sc2nc3c(cc12)N1CCC3CC1 | 134% (inactive)
94 | COc1ccccc1-n1c(/C=C/c2ccccc2)nc2ccccc2c1=O | 80% (inactive)
95 | CCCSc1nc2ccccc2c(=O)n1-c1ccccc1OC | -1% (active)
96 | CC(=O)c1ccc(NC(=O)c2sc3nc4c(cc3c2N)N2CCC4CC2)cc1 | 95% (inactive)
97 | COc1ccc(NC(=O)CCc2nc(C3=CCN(Cc4cccc(Cl)c4)CC3)no2)cc1OC | 76% (inactive)
